Rows were chosen to be rich in hits. Some 5.3% of all compounds tested hit in one or more screens of this group.
PfM18AAP inh: PfM18AAP inhibitors, malaria aminopeptidase, primary screen, biochemical, QFRET, recombinant enzyme. H-Glu-NHMec fluorogenic cleavage. inhibition, % at 7.35 µM. 1.2% of 290,000 active. AID 1822, 2009;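 active means inhibition above the campaign mean inhibition over all tested compounds plus 3 SD, cut at about 28% in these data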
Mot1-301 SUMO: yeast Mot1-301 growth rescue at high temperature, primary screen, SUMOylation pathway inhibitor project, S. cerevisiae, ATP luminescence, 38.5C. S. cerevisiae Mot1-301 growth rescue; percent above DMSO median, 100 means doubled. growth rescue, % at 18.8 µM. 1% of 320,000 active. AID 2716, 2010;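 active means every valid replicate shows activation above 250% relative to neutral control wells; inactive means the rest, any valid replicate at or below 250%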
ALR inh: inhibitors of human ALR sulfhydryl oxidase, primary screen, biochemical, H2O2 detection, HRP-luminol luminescence, single point. FAD-linked sulfhydryl oxidase ALR (Homo sapiens), P55789. purified ALR, DTT oxidation. inhibition, % (no concentration beside the values). 3.8% of 290,000 active. AID 485317, 2010;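 active means mean replicate inhibition above about 79%, with every replicate also reaching it, limit read from the data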
Target sequence (P55789 whole entry, looked up): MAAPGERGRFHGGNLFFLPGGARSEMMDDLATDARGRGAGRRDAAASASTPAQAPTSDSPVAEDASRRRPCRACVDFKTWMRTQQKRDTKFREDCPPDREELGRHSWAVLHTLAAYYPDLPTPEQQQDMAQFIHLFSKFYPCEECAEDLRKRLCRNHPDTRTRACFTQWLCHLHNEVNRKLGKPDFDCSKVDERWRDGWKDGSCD
HIF act: HIF pathway transcriptional activators, primary screen, cell-based, U2OS HRE-luciferase, luminescence | AID 1910, 2009 | activation, % at 7.5 µM (by protocol) | 0.32% of 300,000 active | U2OS HRE-luciferase reporter; normalized: DMSO 0%, desferrioxamine 100%;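 active means mean activation of at least 10% of the iron chelator positive control signal, with at least half of replicates also reaching 10%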
Yeast Mot1 SUMO: growth restoration of Mot1-301 yeast on galactose, dose response, SUMO pathway inhibitor project, whole organism, S. cerevisiae, ATP luminescence, cherry-picked samples; shares compounds with Mot1-301 SUMO; S. cerevisiae Mot1-301 galactose growth, 24 h; -100 = growth of slx-deleted rescue strain; growth activity, percent, % at 42 µM; 2,300 tested, under 10 active;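 active means Signal drops as the depositor expects, and the fitted half-maximal dose is no more than ten times the top valid tested dose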;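 further: more negative values mean stronger growth rescue toward the control strain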
Of the large screens only hits and unclear results are named; the others gave an inactive call (follow-up assays come after a bar, where shown).

CCn1nnc(-c2ccccc2NC(=O)c2cnccn2)n1	Mot1-301 SUMO 407 | Yeast Mot1 SUMO inactive
Cc1ccc(N(C(=O)Cn2nnc3ccccc32)C(C(=O)NC2CCCCC2)c2cn(C)nc2C)cc1 (stereo not given)	Mot1-301 SUMO 835 | Yeast Mot1 SUMO inactive
CCOC(=O)c1cnc2c(OC)cccc2c1N1CCN(c2ccccc2OC)CC1	Mot1-301 SUMO active | Yeast Mot1 SUMO inactive
O=C(N=C1SC2CS(=O)(=O)CC2N1c1ccc(F)c(Cl)c1)C1CC1 (stereo not given)	Mot1-301 SUMO 518 (no result: ALR inh) | Yeast Mot1 SUMO inactive
CS(=O)(=O)N(CC(=O)NCCSCc1ccccc1)c1ccc2c(c1)OCO2	Mot1-301 SUMO active | Yeast Mot1 SUMO inactive
C=CCc1cc(Cl)ccc1OC(=O)Nc1cccc(Cl)c1	none
Cc1cc(C)cc(C(=O)Oc2cc(C)[nH]c(=O)c2[N+](=O)[O-])c1	Mot1-301 SUMO 366 | Yeast Mot1 SUMO inactive
Fc1ccc(-c2n[nH]c(=S)n2CC2CCCO2)cc1 (stereo not given)	Mot1-301 SUMO 393 | Yeast Mot1 SUMO inactive
COc1ccc(N2CCN(C(c3cccs3)C(C)NS(C)(=O)=O)CC2)cc1 (stereo not given)	Mot1-301 SUMO 379, ALR inh 99 | Yeast Mot1 SUMO inactive
COCC(=O)n1nc(-c2ccccc2)nc1NCc1ccc(N(C)C)cc1	Mot1-301 SUMO 862.2 | Yeast Mot1 SUMO inactive
CC(=O)c1cccc(NC(=O)CSc2nc(=O)n(CCN3CCOCC3)c3c2CCC3)c1	none (no result: PfM18AAP inh)
CC1CC(C)(C)NC(=S)N1CC(=O)NCc1ccc(F)cc1 (stereo not given)	Mot1-301 SUMO 835 (no result: ALR inh) | Yeast Mot1 SUMO inactive
COc1ccc(/C=N\Nc2ccccn2)c(OC)c1	none
N#CCN1C(=O)NC2(CCCc3sccc32)C1=O (stereo not given)	none
COC(=O)c1ccc(C(=O)OC)c(NC(=O)CN2CCN(c3ccc(OC)cc3)CC2)c1	none
O=C(NNC(=O)c1ccc([N+](=O)[O-])cc1)c1ccc(Br)cc1	none
COC(CNC(=O)c1cn(C)c2ccc(S(=O)(=O)N3CCOCC3)cc2c1=O)OC	Mot1-301 SUMO 606 | Yeast Mot1 SUMO inactive
Cc1ccc(N(CC(=O)NC2CCCC2)C(=O)CNC(=O)c2cccs2)cc1C	none (no result: ALR inh)
COc1ccc2[nH]cc(CCNS(=O)(=O)c3ccc(C)cc3)c2c1	Mot1-301 SUMO 484 | Yeast Mot1 SUMO inactive
CCOc1ccc(CN(C)C(C)C(=O)NCc2ccccc2)cc1 (stereo not given)	Mot1-301 SUMO 400.8 | Yeast Mot1 SUMO inactive
COc1ccc(/C=C(\C#N)c2n[nH]c(Cn3cncn3)n2)cc1	none
CN(C(=O)c1ccc(NC(=O)Cc2ccc(NC(=O)C3CCCN(C(=O)C4CC4)C3)cc2)cc1)C1CC1 (stereo not given)	none (no result: PfM18AAP inh, HIF act)
Cc1ccc(NC(=O)C2CCN(S(=O)(=O)c3ccc(N4CCCC4=O)cc3)CC2)cc1Cl	none
COc1cc(/C=N/NC(=O)c2ccncc2)ccc1OC(=O)c1ccco1	Mot1-301 SUMO 404 | Yeast Mot1 SUMO inactive
COc1ccc(N2CCN(C(=O)Cn3nnc(-c4ccc(OC)c(OC)c4)n3)CC2)cc1	Mot1-301 SUMO 385.1 | Yeast Mot1 SUMO inactive
Cc1cc(C(C)(C)C)cc(C)c1S(=O)(=O)N1CCN(C(=O)c2cc([N+](=O)[O-])c[nH]c2=O)CC1	none
CC(=O)c1ccc(N=C2SCCCN2C(=O)C2CCCC2)cc1	Mot1-301 SUMO 398 | Yeast Mot1 SUMO inactive
O=C(O)CCCNC(=O)c1nn(Cc2ccccc2)c(=O)c2ccccc12	none
O=C(NNC(=S)NCc1ccccc1)c1cccc([N+](=O)[O-])c1	none
O=C1CCC(C(=O)N2CCN(c3ccc(F)cc3)CC2)CN1CC1CCCCC1 (stereo not given)	none
Cc1ccc(C(=O)N2CCN(C)CC2)cc1[N+](=O)[O-]	none
CCOC(=O)N1CCN(C(=O)c2ccc(CS(=O)(=O)c3c(Cl)cccc3Cl)o2)CC1	Mot1-301 SUMO 603 (no result: HIF act) | Yeast Mot1 SUMO inactive
Cc1cccc(NC(=O)CSc2nc(=O)n(CCN3CCOCC3)c3c2CCCC3)c1C	none (no result: PfM18AAP inh)
Cc1ccc(NC(=O)CC2CS(=O)(=O)CC2CC(=O)Nc2ccc(C)c(C)c2)cc1C (stereo not given)	Mot1-301 SUMO 440 | Yeast Mot1 SUMO inactive
COc1ccc(-c2cc(C(F)(F)F)n3ncc(C(=O)O)c3n2)cc1OC	Mot1-301 SUMO 367.2 | Yeast Mot1 SUMO inactive
O=C(NCCN1CCN(c2cccc(Cl)c2)CC1)c1ccc(CSc2nc3ccncc3[nH]2)cc1	none
CCn1c(SCc2nc3ccccc3s2)nnc1-c1ccccc1	Mot1-301 SUMO 371.3, ALR inh 93.8 | Yeast Mot1 SUMO inactive
COc1ccc(C(C)=O)cc1CN(c1ccccc1OC)S(=O)(=O)c1cccs1	Mot1-301 SUMO 369.9 | Yeast Mot1 SUMO inactive
Cc1ccccc1S(=O)(=O)N(CC(O)CN1CCCCC1)c1ccccc1 (stereo not given)	none
Cc1ccc(-n2nnnc2C(Cl)(Cl)c2nnnn2-c2ccc(C)cc2)cc1	Mot1-301 SUMO active | Yeast Mot1 SUMO inactive
O=C1CCC(C(=O)N2CCN(c3ccccc3)CC2)CN1CC1CCCCC1 (stereo not given)	Mot1-301 SUMO 532 | Yeast Mot1 SUMO inactive
Cc1cc(SCC(=O)c2cccs2)n2nc(C)c(-c3ccccc3)c2n1	none
C/C=C/C(=O)OCC(=O)Nc1nc2ccc(C)cc2s1	Mot1-301 SUMO 361 | Yeast Mot1 SUMO inactive
S=c1[nH]nc(COc2ccccc2)n1/N=C/C=C/c1ccccc1	none
O=C(NCc1cccnc1)C1CCN(S(=O)(=O)c2cccnc2)CC1	Mot1-301 SUMO active | Yeast Mot1 SUMO inactive
CCOC(=O)c1cnn(-c2ccc(C(F)(F)F)cn2)c1N	none
CCN(C(=O)Nc1ccccc1OC)c1c(N)n(Cc2ccccc2)c(=O)[nH]c1=O	Mot1-301 SUMO 471 | Yeast Mot1 SUMO inactive
COc1ccccc1C(=O)N/C(=C/c1ccco1)C(=O)Nc1cccc(C(=O)O)c1	none
C=CCN(C/C(=N\O)c1sc(C(=O)OCC)nc1C)c1cccc(Br)c1	none (no result: PfM18AAP inh)
O=C(COC(=O)c1cnc(Cl)c(Cl)c1)NC1CC1	none (no result: PfM18AAP inh, HIF act)
CCCOc1ccc(C(O)C(CN2CCOCC2)c2ccccc2)cc1 (stereo not given)	none
O=C(O)CCc1ccc(-c2ccccc2)n1-c1ccc(C(=O)O)cc1	none
O=CNCCCc1nc2ccccc2n1CCc1ccccc1	Mot1-301 SUMO active | Yeast Mot1 SUMO inactive
COCCN(C(=O)c1cccc(-n2cnnn2)c1)c1c(N)n(CC(C)C)c(=O)[nH]c1=O	none (no result: PfM18AAP inh)
Clc1ccc(CNCc2cccs2)cc1Cl	Mot1-301 SUMO 363 | Yeast Mot1 SUMO inactive
COc1cc(C(=O)N/N=C/c2ccccn2)cc(OC)c1OC	Mot1-301 SUMO 935 | Yeast Mot1 SUMO inactive
